We go through 64 molecules from ChEMBL document CHEMBL3988442, “University of Dundee, Small-Polar-MMV Screening Library” (2021).

SMILES strings stand for the structures. The campaign covered roughly 69,000 compounds. About 950 (1.4%) showed an effect of 50% or more. Only a selection was taken, and strong results are over-represented in it overall.

The assay has as its system Mycobacterium tuberculosis. The assay can be described thus: Cornell M. t heat shock assay. Further: in the data most compounds retested in dose-response had high values. Format: functional, organism-based. Details: dose or concentration left out as unconfirmed.
For the molecule `O=C(O)C(F)(F)F.O=C(O)C(F)(F)F.c1ccc(CO[C@@H]2CN(Cc3nccs3)[C@@H]3COC[C@@H]32)nc1`, the “Percent Effect” value is 32.68%.
As for `COc1cccc([C@H]2CN(C(C)=O)[C@@H]3CCN(Cc4ccsc4)C[C@H]23)c1.Cl`, the “Percent Effect” value was -8.302%.
The value for `Cc1oncc1C(=O)NCc1cc(=O)n2c(n1)CN(C(C)C)CCC2.O=C(O)C(F)(F)F` was -32.5%.
Take `CCc1c(C)nc2cc(C3CCN(Cc4ccncc4C)C3)nn2c1O` (centres undefined): the “Percent Effect” value came out at -4.904%.
Under `O=C(O)C(F)(F)F.O=C(O)C(F)(F)F.O=C(O)C(F)(F)F.c1ccc(N2CC3(CCN(Cc4cccnc4)C3)C2)nc1` stands -1.371%; under `Cc1cc(C)n(CC2CCCCN2CC(=O)Nc2nnc(C)s2)n1` (centres undefined), 10.12%.
As to `CCN(CCn1c(=O)oc2ccccc21)CC1CCOCC1`, the “Percent Effect” value was determined as 86.99%.
Take `CN(C)S(=O)(=O)N1CCC[C@]2(C[C@@H](Oc3ncccc3F)CO2)C1.O=C(O)C(F)(F)F`: the “Percent Effect” value is reported as -8.336%.
Under `CCC(CO)N(Cc1ccccn1)C(=O)c1ccc(=O)[nH]c1` (centres undefined) stands 1.592%; under `CCC1=N[C@@]2(CC[C@@H]3CN(Cc4ccc(F)cc4)C[C@@H]32)C(=O)N1C.O=C(O)C(F)(F)F`, 6.299%.
Turning to `CCc1cnc(N)nc1NC(C)c1cnn(C)c1` (centres undefined), the “Percent Effect” value is reported as -5.78%.
Under `Cl.O=C(CN1CCCC1=O)N1CCC(O)(Cn2ccc3ccncc32)CC1` stands 9.776%.
The value for `Cc1cc(NC2CCN(c3ccc(F)cc3)CC2)n2nc(C)cc2n1` was 11.63%; that for `Cl.Cl.Cn1cc(C(=O)NCc2cncc3c2CCNC3)cn1` was -18.1%; that for `Cc1cc(C)n(CC2CCCN2CC(=O)Nc2nncs2)n1` (centres undefined) was -43.1%.
Consider `Cn1ncc2c(=O)[nH]c(CN3CCCC3c3ccsc3)nc21` (centres undefined), for which the “Percent Effect” value was -12.54%.
`Cc1nn(C)c2nc(-c3ccccn3)nc(NCCCOC(C)C)c12`: the “Percent Effect” value is 98.39%.
For the molecule `Cc1nnc(NC(=O)CN2CCCC(c3ccn[nH]3)C2)s1` (centres undefined), the “Percent Effect” value turned out to be 101.7%.
Under `COCCN1CCC(CNCc2c[nH]nc2C(C)(C)C)CC1` stands -7.94%; under `Cc1[nH]/c(=N\C(=O)c2csc(NC3CCCC3)n2)sc1C`, 101.9%.
For the molecule `CCC1=N[C@@]2(CC[C@@H]3CN(Cc4cccc(Cl)c4)C[C@@H]32)C(=O)N1C.O=C(O)C(F)(F)F`, the “Percent Effect” value is listed as 32.88%.
Under `CCNc1ncc(C(=O)N2CCOC(CCCC(C)C)C2)cn1` (centres undefined) stands 101.8%; under `COc1ccc(CN2CC(=O)N(c3ccc(C)cc3)CC2C)cc1O` (centres undefined), -4.116%; under `N#Cc1cccnc1NCc1ccc(S(=O)(=O)NC2CC2)cc1`, 26.85%.
Under `O=C(NCCCNc1ccc(C(F)(F)F)cn1)c1ccc(F)cc1` stands 26.36%.
The value for `Cc1cccc(C(=O)N2CCC[C@]3(C[C@@H](OCC4CC4)CO3)C2)n1.O=C(O)C(F)(F)F` was 5.615%; that for `O=C(N1CCCC1)C12CC(CN1Cc1nccs1)C2` was 42.03%; that for `Cl.O=C(c1ccccc1)N1CCC2(CC1)CNc1c(F)cccc12` was 9.544%.
Consider `Cl.NC(=O)c1ccc(C2CCCNC2)nc1` (centres undefined), for which the “Percent Effect” value is 6.817%.
Under `CN(C)C(C(=O)N1CCCC1)c1ccccc1F` (centres undefined) stands 12.45%.
For `CCN1CCc2cc(-c3cncn3CC(=O)NC(C)(C)C)ccc21.Cl`, the “Percent Effect” value is reported as 19.95%.
The value for `CCN1C[C@@H]2CN(C(=O)c3cccn3C)C[C@@H]2C1=O` was 97.42%.
For the molecule `Cn1cnc(S(=O)(=O)N2CCOCC2)c1Cl`, the “Percent Effect” value is given as -1.938%.
For `O=C(O)C(F)(F)F.O=C1CCC2(CCN(Cc3ccc(F)cc3)CC2)N1Cc1ccccc1`, the “Percent Effect” value was determined as 1.967%.
The value for `O=C(O)C(F)(F)F.c1cnc(N2CCO[C@@H]3CN(Cc4ccoc4)C[C@@H]3C2)nc1` was -2.175%; that for `O=C(O)C(F)(F)F.O=C(c1cocn1)N1C[C@H]2CCC[C@@]2(COc2ccccn2)C1` was 21.2%.
Under `CCc1cc(C(=O)N2CCCC(Cc3ccc(NC)nn3)C2)on1` (centres undefined) stands -39.14%.
Regarding `CC(C)N(C)Cc1cnc2n1CCN(Cc1ccco1)C2.O=C(O)C(F)(F)F.O=C(O)C(F)(F)F`, the “Percent Effect” value is -12.15%.
Turning to `Cc1c(C2CCCN(C(=O)c3ccncc3)C2)n2c(nc1=O)CCC2.Cl` (centres undefined), the “Percent Effect” value is given as -13.79%.
The value for `Cc1nc(CN2C(=O)CCC23CCN(Cc2ccoc2)CC3)cs1.O=C(O)C(F)(F)F.O=C(O)C(F)(F)F` was -26.87%; that for `Cl.c1cnc2[nH]c(C3CCCNC3)c(CN3CCCOCC3)c2c1` (centres undefined) was -14.8%; that for `CCOCc1cnc2n1CCN(C(=O)c1cccc3c1OCCO3)C2C` (centres undefined) was 51.66%.
Turning to `CCc1ccc(CN2C[C@H](OCC(=O)N(C)C)[C@H]3COC[C@H]32)o1.O=C(O)C(F)(F)F`, the “Percent Effect” value was found to be 13.05%.
For the molecule `C=C(C)CSc1nnc(CCNC(=O)OC(C)(C)C)o1`, the “Percent Effect” value came to 54.16%.
On to `COc1ccc(OCCN2CCC(N3CCNC3=O)CC2)cc1`, for which the “Percent Effect” value was found to be 47.29%.
For `CS(=O)(=O)N1CCC2(CC1)CC(NCc1ccco1)c1ccccc12.O=C(O)C(F)(F)F` (centres undefined), the “Percent Effect” value was determined as 55%.
Take `O=C(Cc1cnc(-c2c(Cl)cccc2Cl)s1)N1CCOCC1`: the “Percent Effect” value is reported as -11.24%.
As to `Cc1oc(-c2nc(C#N)c(NC(C)(C)C)o2)cc1S(=O)(=O)N1CCCC1`, the “Percent Effect” value was found to be 1.248%.
For `Cc1[nH]c2ccc(C#N)cc2c1CCNc1ncnc2c1CCNCC2`, the “Percent Effect” value worked out at 7.503%.
Under `CCc1nc(CNCC2CCCN2c2cccnn2)cs1` (centres undefined) stands 0.6291%; under `CCCc1nc(N2CCN(CC)CC2)c2c(n1)c(C)nn2CC`, -31.53%; under `CC(C)(C)c1coc([C@@H]2COCCN2Cc2c[nH]c3ccccc23)n1`, 25.07%.
Turning to `CCOc1ncccc1NC(=O)c1sccc1C`, the “Percent Effect” value came to 102.4%.
The value for `O=C(O)C(F)(F)F.O=C([C@H]1C[C@H]2OCC[C@H]2N(CC2CCOCC2)C1)N1CCCCO1` was -2.02%.
Under `CCC1CN(C(=O)c2csc3nc(-c4ccc(Cl)cc4)cn23)CCN1` (centres undefined) stands 59.48%; under `CCc1cnc(N)nc1NCc1ccc(OC)cc1OC`, -28.22%; under `CCOCC1CN(Cc2ccccn2)Cc2nn(CC3CC3)cc21.O=C(O)C(F)(F)F.O=C(O)C(F)(F)F` (centres undefined), -24.37%.
Take `CC(C)(O)CN1CC(C)(C)CN(C(=O)CCc2ccccc2)CC1=O`: the “Percent Effect” value was 52.03%.
The value for `O=C(N[C@@H]1CN(CC2CC2)[C@@H]2CCCO[C@@H]21)c1cscn1.O=C(O)C(F)(F)F` was 21.59%; that for `CC(C)N1CCCC(CN(C)c2ccc(Cn3ccnc3)cn2)C1` (centres undefined) was -4.084%.
Under `O=C(c1cccnc1O)N1CCC2(CCCO2)CC1` stands -109.6%; under `CN(C)CC(=O)N1CCC2(CCc3ccc(-c4ccncc4)cc32)CC1.O=C(O)C(F)(F)F.O=C(O)C(F)(F)F`, -52.11%; under `Cc1cccc(CNC(Cc2ccsc2)c2nc(C)c(C)s2)n1.Cl` (centres undefined), 106.6%.
`Cc1ccccc1N1CCN(c2nc(N(C)C)nc3c2CCNC3)CC1`: the “Percent Effect” value is on record as 99.74%.
